A short description of experiment [1]: CCTE_Mundy_HCI_Cortical_Synap_Neur_Matur_SynapseCount: CCTE's Synaptogenesis and Neurite Maturation Assay in rat cortical cells for Synapse Count, Mundy Lab (AID 2284218). As for the experimental part: CCTE_Mundy_HCI_Cortical_Synap&Neurite_Matur is a multiplexed, cell-based-readout assay that uses rat primary cortical cells with measurements taken at 288.33 hours after chemical dosing in a microplate: 96-well plate.CCTE_Mundy_HCI_Cortical_Synap_Neur_Matur_SynapseCount is one of eight components of the CCTE_Mundy_HCI_Cortical_Synap&Neurite_Matur assay. It measures synaptogenesis and neurite maturation related to number of synapses per neuron using High Content Imaging of fluorescently labelled markers.[…] Using a type of morphology reporter, loss -of-signal activity can be used to understand developmental effects.
Cells are plated onto 96 well plates and allowed 2 hr for attachment to the substrate. At days in vitro (DIV) 5, Cytosine Arabinoside (AraC) is added to arrest glial cell growth. Chemicals are dosed and a media change is performed at DIV 7 of differentiation and is continued through DIV 12 when the experiment is terminated. Cells are fixed with […] and Hoechst Dye. Cells are stained using Millipore Mouse anti-MAP2MAB3418 (1:800) and Millipore Rabbit anti-Synaptophysinsc-1750 (1:250) primary antibodies and Alexa Fluor-488 goat anti-mouse and AlexaFluor-546 goat anti-rabbit secondary antibodies to label neuronal cell nuclei, synapses and neurites. A Cellomics ArrayScan VTi HCS Reader is used for automated image acquisition and analysis of neurite outgrowth.

Experiment [2] can be described thus: CCTE_Mundy_HCI_Cortical_Synap_Neur_Matur_NeuriteCount: CCTE's Synaptogenesis and Neurite Maturation Assay in rat cortical cells for Neurite Count, Mundy Lab (AID 2284222).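 Note: exposure from day 7 to day 12 in vitro with readout at day 12.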 In short, it runs like this: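 In this multiplexed morphology readout, rat primary cortical neurons are fixed at DIV 12 following dosing at DIV 7 and stained for MAP2, synaptophysin and nuclei. High-content image analysis yields neurite count.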

Experiment [3] in a line: CCTE_Mundy_HCI_Cortical_Synap_Neur_Matur_CellBodySpotCount: CCTE's Synaptogenesis and Neurite Maturation Assay in rat cortical cells for Cell Body Spot Count, Mundy Lab (AID 2284223). In short, it runs like this: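 High-content imaging counts synaptophysin puncta on neuronal cell bodies per neuron after MAP2/synaptophysin immunostaining. Rat primary cortical cells, glia arrested with AraC at DIV 5, were exposed DIV 7–12; signal decrease measured against DMSO.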

Experiment [4] is described as follows: BSK_BT_PBMCCytotoxicity: PBMC Cytotoxicity Assessment in the BioMAP Diversity Plus: BT Assay (AID 2284225).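 Note: PBMC viability measured by Alamar Blue dye reduction fluorescence.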 Particulars: primary human B cells with PBMC. In short, it runs like this: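 Primary human co-culture of B cells and PBMC, pre-dosed 1 h then activated with SEB and TSST-1. Cytotoxicity is taken from Alamar Blue dye reduction, added for 6 h at the end of a 90 h incubation.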

Read-out in experiment [5]: Secreted IgG (sIgG), gene 3500
Description: BSK_BT_sIgG: BioMAP Diversity Plus: BT Assay for Secreted IgG (sIgG) Biomarker Activity (AID 2284226). Particulars: primary human B cells with PBMC. Summed up: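 Human B cell/PBMC co-culture; compound exposure 24 h; sIgG by ELISA; gain-of-signal fit vs DMSO baseline.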

Experiment [6] can be described thus: BSK_BT_Bcell_Proliferation: Viability Assessment in the BioMAP Diversity Plus: BT Assay for B cell Proliferation (AID 2284227). Particulars: primary human B cells with PBMC. Summed up: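 Using a human primary B cell–PBMC co-culture, the assay measures total protein by sulforhodamine B absorbance as a gauge of proliferation after 72 h. Analysis followed the positive fitting direction with DMSO as baseline.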

A short description of experiment [7]: TAMU_PeakParms_SingleDonor1434_Chronotropy: Texas A&M University (TAMU) 1.5-hr Human Induced Pluripotent Stem Cell (iPSC)-derived Cardiomyocytes Calcium (Ca+2) Flux Assay for Cardiotoxicity: Chronotropy (changes in peak frequency) (AID 2284217). Conditions: actives raise or lower the signal. Summed up: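 Using fluorescent Ca2+ flux, average beats per second are measured in human iPSC-derived cardiomyocytes treated 90 min (0.5% DMSO vehicle, 0.2–100 uM). Non-beating data points are removed; activity is modeled in both directions relative to DMSO controls.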

Experiment [8] can be described thus: CCTE_Mundy_HCI_hN2_NOG_NeuriteCount: CCTE's Neurite Outgrowth Assay in human hN2 cells for Neurite Count, Mundy Lab (AID 2284219; active = hit-call score of the fitted dose curve at least 0.9, where 1 is the maximum). In short, it runs like this: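 In this morphology assay, hNP1-derived neurons received test chemical 2 h post-plating and were fixed two days later in warm paraformaldehyde/sucrose containing Hoechst 33342. Neurites, labelled by rabbit anti-βIII-tubulin (1:800) and Alexa Fluor-488 (1:500), were counted automatically.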

Experiment [9] in a line: CCTE_Mundy_HCI_hN2_NOG_NeuriteLength: CCTE's Neurite Outgrowth Assay in human hN2 cells for Neurite Length, Mundy Lab (AID 2284220; active = hit-call score of the fitted dose curve at least 0.9, where 1 is the maximum). Summed up: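 Plate hNP1-derived neurons, then add chemical 2 h later as a 1/10 dilution. Stain with anti-βIII-tubulin then Alexa Fluor-488 secondary, and image automatically to measure neurite length.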
Experiment [10] in a line: CCTE_Mundy_HCI_hN2_NOG_NeuronCount: CCTE's Neurite Outgrowth Assay in human hN2 cells for Neuron Count, Mundy Lab (AID 2284221; active = hit-call score of the fitted dose curve at least 0.9, where 1 is the maximum). Summed up: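 Read-out is the number of betaIII-tubulin-positive neurons imaged by automated high-content analysis, with DMSO as negative control.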

Where “and” joins values, the source holds several entries; their conditions need not be identical. Equal values may be shown once. Records with an inconclusive call do not appear. The source holds several records for some structures; these can differ, active in one and inactive in another. Calls of active or inactive are those of the source. Rule for the calls, unless noted: active = hit-call score of the fitted dose curve at least 0.9, where 1 is the maximum; inactive = score below 0.9.

The term AC50 denotes the concentration at which the activity in the assay is half-maximal. Consider `O=P(OC(CCl)CCl)(OC(CCl)CCl)OC(CCl)CCl`, for which the AC50 in [1] is 2.98 µM (active). For the same compound, the compound was classed as inactive in experiment [2] and in [3].

Consider `Cn1cnc([N+](=O)[O-])c1Sc1ncnc2nc[nH]c12`, for which the AC50 in experiment [4] was 8.01 µM (active); in [5], 206 nM (active) and 716 nM (active); in experiment [6], 10.5 µM (active) and 5.28 µM (active). Besides, the result in experiment [4] was inactive.

With `CCCCCCc1ccc(O)cc1O`, the outcome in [7] was inactive.

Turning to `NC(=O)NO`, the outcome in experiment [7], in [1], in experiment [8], in experiment [9], in [2] and in [3] was inactive.

Regarding `CC[C@H]1OC(=O)[C@H](C)[C@@H](O[C@H]2C[C@@](C)(OC)[C@@H](O)[C@H](C)O2)[C@H](C)[C@@H](O[C@@H]2O[C@H](C)C[C@H](N(C)C)[C@H]2O)[C@](C)(O)C[C@@H](C)C(=O)[C@H](C)[C@@H](O)[C@]1(C)O`, the call in experiment [1], in experiment [2] and in [3] was inactive.

On to `O=C1CCC(N2C(=O)c3ccccc3C2=O)C(=O)N1` (centres undefined), for which the outcome in [7], in [1], in [9], in experiment [10], in [2] and in experiment [3] was inactive.

Consider `Cn1c(=O)c2c(ncn2C)n(C)c1=O`, for which the outcome in [1], in experiment [8], in [9], in experiment [10], in [2] and in experiment [3] was inactive.

For the origin of these results see PubChem BioAssay (EPA / NIEHS).
